From PubChem BioAssay
Active and inactive are the calls of the source.

How the values were obtained:
[1] = tested on: PRMT1 (protein arginine N-methyltransferase 1); experiment: PRMT1 binders on small-molecule microarrays, primary screen, biochemical, small-molecule microarray, 635 nm fluorescence (AID 1088); settings: small-molecule microarray binding, higher = more signal;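 note: binding of Prmt1 protein to compounds spotted on small-molecule microarray slides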
[2] = yeast growth modulation, basal conditions, primary screen, YJM789 clinical isolate, OD600, 24 h (AID 1089);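 note: growth of clinical yeast isolate S. cerevisiae YJM 789 seeded 1000 cells per well; test concentration not given here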; settings: S. cerevisiae YJM789 growth, higher = more signal, called active from +8 up or from −8 down
[3] = fission yeast growth modulation, primary screen, strain 972, OD600, 24 h, no modulator (AID 1090);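 note: basal condition with compound alone and no growth modifier present; test concentration not given here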; settings: S. pombe 972 growth, higher = more signal, called active from +8 up or from −8 down
[4] = S. cerevisiae growth modulation with rapamycin, primary screen, strain BY4716, OD600, 96 h (AID 1091); settings: higher = more signal, called active from +8 up or from −8 down; note: test concentration not given here
[5] = molecular target: Torsin-1A-interacting protein 2 (Homo sapiens) (UniProt Q8NFQ8); experiment: LULL1 binders on small-molecule microarray, primary screen, cell lysate, human LULL1 lysate, 635/667 nm fluorescence (AID 1092); settings: hLULL1 lysate binding, 635 nm fluorescence, higher = more signal;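 note: probe is lysate of COS7 cells overexpressing human LULL1; score merges per-feature 667 nm fluorescence with signal-to-noise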
[6] = E. coli growth modulation, two-sided OD650, primary screen, E. coli filamentation project, strain DRC41, 24 h (AID 1093); settings: OD650, 24 h, higher = more signal, called active from +8 up or from −8 down;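 note: MC1000 strain lacking acrAB efflux and sulA so SOS filamentation is blocked; test concentration not given here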
[7] = small-molecule microarray binders of probe aLefty2, primary screen, biochemical, biotinylated probe, 635/667 nm fluorescence (AID 1094); settings: higher = more signal;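 note: score merges spot fluorescence near 667 nm with spot signal-to-noise ratio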
[8] = tested on: Noggin (protein binding on small-molecule microarray); experiment: Noggin binders on small-molecule microarray, primary screen, biochemical, 635/667 nm fluorescence (AID 1095); settings: 635 nm fluorescence, higher = more signal;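 note: score merges 667 nm feature fluorescence with signal to noise over triplicate slides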
[9] = molecular target: Neurogenic locus notch homolog protein 3 (Homo sapiens) (UniProt Q9UM47); experiment: NOTCH3 binders on small-molecule microarray, primary screen, biochemical, 635/667 nm fluorescence (AID 1096); settings: NOTCH3 binding, 635 nm fluorescence, higher = more signal
[10] = small-molecule microarray binders of probe aEGFR, primary screen, biochemical, biotinylated probe, 635/667 nm fluorescence (AID 1097); settings: higher = more signal;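 note: probe is a biotinylated anti-EGFR antibody binding compounds printed on slides; score combines fluorescence near 667 nm and signal to noise of each spot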

Torsin-1A-interacting protein 2 (Homo sapiens), sequence (Q8NFQ8 whole entry, looked up): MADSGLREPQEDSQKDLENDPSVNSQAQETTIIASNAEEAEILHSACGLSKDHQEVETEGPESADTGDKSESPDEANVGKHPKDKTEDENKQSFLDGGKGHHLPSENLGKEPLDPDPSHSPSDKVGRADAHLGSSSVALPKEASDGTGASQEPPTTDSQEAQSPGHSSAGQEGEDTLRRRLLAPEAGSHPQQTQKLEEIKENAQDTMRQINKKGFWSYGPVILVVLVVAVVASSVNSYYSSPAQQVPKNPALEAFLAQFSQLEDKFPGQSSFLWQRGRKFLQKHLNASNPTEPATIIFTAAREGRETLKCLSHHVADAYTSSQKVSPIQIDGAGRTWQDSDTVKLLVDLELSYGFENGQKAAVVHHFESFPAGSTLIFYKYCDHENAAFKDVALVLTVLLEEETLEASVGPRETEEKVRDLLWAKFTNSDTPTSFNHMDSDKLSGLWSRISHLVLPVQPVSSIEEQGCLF
Neurogenic locus notch homolog protein 3 (Homo sapiens), sequence (Q9UM47 whole entry, looked up): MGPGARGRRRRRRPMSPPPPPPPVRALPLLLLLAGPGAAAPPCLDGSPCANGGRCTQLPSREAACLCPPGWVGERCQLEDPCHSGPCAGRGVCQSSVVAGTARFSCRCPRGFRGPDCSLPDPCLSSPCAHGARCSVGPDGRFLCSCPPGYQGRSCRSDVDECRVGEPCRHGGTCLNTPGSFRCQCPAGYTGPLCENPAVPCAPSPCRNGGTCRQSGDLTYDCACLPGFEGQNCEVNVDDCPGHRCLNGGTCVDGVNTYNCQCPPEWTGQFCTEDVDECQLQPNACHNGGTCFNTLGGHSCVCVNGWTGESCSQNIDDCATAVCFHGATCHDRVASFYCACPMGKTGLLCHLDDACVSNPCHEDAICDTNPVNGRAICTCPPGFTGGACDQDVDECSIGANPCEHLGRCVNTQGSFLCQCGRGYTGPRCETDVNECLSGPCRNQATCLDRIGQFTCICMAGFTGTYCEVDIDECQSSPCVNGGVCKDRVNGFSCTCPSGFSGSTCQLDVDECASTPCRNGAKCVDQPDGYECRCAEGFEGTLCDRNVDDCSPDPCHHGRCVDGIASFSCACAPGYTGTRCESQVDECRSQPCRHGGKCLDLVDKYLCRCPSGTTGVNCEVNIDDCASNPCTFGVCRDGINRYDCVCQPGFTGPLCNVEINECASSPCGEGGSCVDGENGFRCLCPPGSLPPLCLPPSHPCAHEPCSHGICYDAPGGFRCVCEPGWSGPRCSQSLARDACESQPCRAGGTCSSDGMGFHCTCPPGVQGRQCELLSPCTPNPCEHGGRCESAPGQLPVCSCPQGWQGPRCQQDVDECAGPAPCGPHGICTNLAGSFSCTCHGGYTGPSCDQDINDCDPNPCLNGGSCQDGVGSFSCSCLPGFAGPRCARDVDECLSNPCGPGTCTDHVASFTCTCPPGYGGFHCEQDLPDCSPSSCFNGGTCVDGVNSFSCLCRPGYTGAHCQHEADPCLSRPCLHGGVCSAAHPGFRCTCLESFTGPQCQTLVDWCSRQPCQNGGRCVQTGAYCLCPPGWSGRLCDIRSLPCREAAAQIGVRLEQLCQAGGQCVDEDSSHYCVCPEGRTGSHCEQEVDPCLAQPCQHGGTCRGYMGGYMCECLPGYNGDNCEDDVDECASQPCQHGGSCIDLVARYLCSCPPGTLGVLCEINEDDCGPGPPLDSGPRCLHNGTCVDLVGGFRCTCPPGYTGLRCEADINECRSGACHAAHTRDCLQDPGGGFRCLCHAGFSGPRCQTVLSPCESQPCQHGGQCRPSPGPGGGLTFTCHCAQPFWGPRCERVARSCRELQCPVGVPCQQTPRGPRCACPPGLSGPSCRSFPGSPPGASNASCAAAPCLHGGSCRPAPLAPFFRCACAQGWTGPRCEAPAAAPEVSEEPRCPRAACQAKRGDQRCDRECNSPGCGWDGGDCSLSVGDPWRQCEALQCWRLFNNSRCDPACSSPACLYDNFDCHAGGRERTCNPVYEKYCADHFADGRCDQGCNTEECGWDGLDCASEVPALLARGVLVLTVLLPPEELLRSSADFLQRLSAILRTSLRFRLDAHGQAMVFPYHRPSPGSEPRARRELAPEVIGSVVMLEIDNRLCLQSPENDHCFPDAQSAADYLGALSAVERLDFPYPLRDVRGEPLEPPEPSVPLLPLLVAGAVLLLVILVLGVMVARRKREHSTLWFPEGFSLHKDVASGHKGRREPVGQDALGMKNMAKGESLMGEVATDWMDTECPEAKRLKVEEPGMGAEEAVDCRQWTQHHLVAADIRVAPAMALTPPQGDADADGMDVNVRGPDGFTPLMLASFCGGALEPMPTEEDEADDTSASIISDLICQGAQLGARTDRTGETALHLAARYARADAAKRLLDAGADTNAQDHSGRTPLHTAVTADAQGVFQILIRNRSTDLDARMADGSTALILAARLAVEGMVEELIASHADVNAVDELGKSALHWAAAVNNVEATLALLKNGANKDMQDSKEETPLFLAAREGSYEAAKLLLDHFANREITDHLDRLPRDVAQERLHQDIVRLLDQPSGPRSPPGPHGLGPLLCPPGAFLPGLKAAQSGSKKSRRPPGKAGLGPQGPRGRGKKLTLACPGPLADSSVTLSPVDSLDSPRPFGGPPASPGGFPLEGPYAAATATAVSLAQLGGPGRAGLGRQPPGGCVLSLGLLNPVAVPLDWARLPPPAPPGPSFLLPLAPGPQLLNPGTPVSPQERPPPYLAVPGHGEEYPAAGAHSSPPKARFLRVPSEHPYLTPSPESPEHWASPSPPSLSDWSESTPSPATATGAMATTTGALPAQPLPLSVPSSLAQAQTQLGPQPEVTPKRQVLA

Row | SMILES | composite z-score [1] | z-score [2] | z-score [3] | z-score [4] | composite z-score [5] | z-score [6] | composite z-score [7] | composite z-score [8] | composite z-score [9] | composite z-score [10]
1 | COC(=O)c1c(CC[C@@H](CO)NC(=O)N[C@H](Cn2cc(Cc3ccccc3)nn2)C(C)C)oc(C(C)=O)c1C(=O)OC | 1.08 | -0.178 (inactive) | -0.787 (inactive) | 0.158 (inactive) | 1.08 | 0.918 (inactive) | -0.166 | 0.493 | 0.39 | -0.145
2 | C=C(COC)/C(=C/C[C@@H](OC(C)=O)c1ccc(OCCO)cc1)c1cc(C(=O)OC)ccc1OC | 1.54 | 0.0937 (inactive) | -0.51 (inactive) | -0.645 (inactive) | 2.16 | -0.018 (inactive) | -0.027 | 1.35 | 1.12 | -0.0728
3 | CN1C(=O)C2C=CC(C(O)C3CC=CCC3)N(NC(=O)OC(C)(C)C)C2C1=O (stereo not given) | 1.14 | 0.0125 (inactive) | 0.826 (inactive) | 0.259 (inactive) | 3.54 | -1.16 (inactive) | -0.0379 | 0.532 | 0.95 | -0.0197
4 | COCCOC(=O)N1C(=O)[C@@]2(c3cc(C#CCCO)ccc31)[C@H](c1ccc(OCCO)cc1)N1[C@H](c3ccccc3)[C@H](c3ccccc3)OC(=O)[C@H]1[C@@H]2C(=O)N1CCN(c2ncccn2)CC1 | 1.55 | -0.01 (inactive) | 0.342 (inactive) | 2.94 (inactive) | 2.42 | -0.0542 (inactive) | -0.123 | 1.23 | 1.06 | -0.0066
5 | COCCCN1C(=O)[C@@]2(c3ccc([N+](=O)[O-])cc3)CC(=O)N(C3CCCCC3)[C@@H]2c2ccc(CO)cc21 | 0.996 | 0.134 (inactive) | 0.734 (inactive) | -1.35 (inactive) | -0.701 | 0.56 (inactive) | -0.0782 | 0.549 | -0.37 | -0.128
6 | CCOC(=O)C=Cc1cc([N+](=O)[O-])ccc1O | 0.385 | -1.21 (inactive) | -0.201 (inactive) | -1.62 (inactive) | 0.381 | -0.828 (inactive) | -0.088 | -0.609 | -0.465 | -0.141
7 | O=C1NC(=O)C2C1C=CC(C(O)c1cccc3ccccc13)N2Nc1ccccn1 (stereo not given) | 0.246 | 0.143 (inactive) | 1.14 (inactive) | -0.207 (inactive) | 1.37 | 0.213 (inactive) | 0.127 | -0.321 | -0.198 | -0.0766
8 | [N-]=[N+]=Nc1ccccc1C[C@]1(C(N)=O)N=C(c2ccc(OCCCO)cc2)O[C@H]1c1ccccc1 | 0.203 | 0.515 (inactive) | 0.248 (inactive) | 0.143 (inactive) | 3.19 | 0.104 (inactive) | -0.0893 | -0.194 | 0.444 | -0.115
9 | CCc1oc(CC[C@@H](CO)NC(=O)NCCn2cc(C3(O)CCCCC3)nn2)c(C(=O)OC)c1C(=O)OC | 1.32 | 0.458 (inactive) | -0.173 (inactive) | -0.874 (inactive) | 0.775 | -1.2 (inactive) | -0.0615 | 1.39 | 0.939 | 0.0473
10 | CCOc1cc(C(O)C2C=CC3C(=O)N(c4ccccc4)C(=O)C3N2Nc2ccccc2)ccc1O (stereo not given) | 0.408 | 0.881 (inactive) | -0.692 (inactive) | 1.2 (inactive) | 3.52 | 0.374 (inactive) | -0.0371 | -0.419 | 0.498 | 0.0192
11 | Cc1ccc(S[C@]2(C(=O)NC3CC3)CC(=O)N(C3Cc4ccccc4C3)[C@@H]2c2ccc(CO)cc2)cc1 | 1.38 | -2.31 (inactive) | -0.945 (inactive) | -1.13 (inactive) | 3.08 | 2.12 (inactive) | -0.0533 | -0.878 | 0.19 | -0.221
12 | COC(=O)[C@@]1(Cc2ccccc2)[C@H]2c3cc(C(=O)N(C)C)n(CCSCCO)c3C[C@H]2CN1C(=O)c1ccccc1 | -0.0249 | -0.177 (inactive) | 0.536 (inactive) | -0.694 (inactive) | 3.09 | -0.842 (inactive) | 0.172 | -0.411 | -0.0488 | 0.0239
13 | C=CCOC(=O)[C@H]1[C@@H]2C(=O)O[C@@H](c3ccccc3)[C@@H](c3ccccc3)N2[C@@H](c2ccc(OCCOC(=O)[C@@H]3C[C@@H]4C(=O)N[C@@H](CCCC[N+](C)(C)C)C(=O)N4[C@@H]3c3ccc(O)cc3)cc2)[C@]12C(=O)Nc1ccccc12 | 1.55 | -1.27 (inactive) | -3.66 (inactive) | -1.02 (inactive) | 2.84 | 0.155 (inactive) | 0.236 | 1.64 | 1.12 | -0.0663
14 | [N-]=[N+]=Nc1ccccc1C[C@@]1(C(=O)NCCN2CCOCC2)N=C(c2ccc(OCCCO)cc2)O[C@@H]1c1ccccc1 | 1.55 | -2.58 (inactive) | -4.77 (inactive) | -1.77 (inactive) | 3.27 | 1.26 (inactive) | -0.0673 | 0.748 | 1.08 | 0.0371
